Source: PubChem BioAssay
KinaseGlo FLuc = Counterscreen for Luciferase (Kinase-Glo TM) Inhibition | Potency, µM (top dose mostly 38.3 µM), inactives show top-dose activity change, negative = inhibition, actives largely listed as inhibitors | Kinase-Glo luciferase, ATP luminescence, 8 min | AID 1379, 2008 | 200,000 tested, 0.28% active; further: on the % scale 0 is the no-effect control and ±100 the full control effect; nearly all actives have a fitted effect of over 60% in size
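Inhibition of Kinase-Glo luciferase light generation was assessed at 10 uM ATP in pH 7.2 imidazole buffer, with luminescence measured after eight minutes at ambient temperature.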
FLuc counter = qHTS profiling assay for firefly luciferase inhibitor/activator using purifed enzyme and Km concentrations of substrates (counterscreen for miR-21 project); 360,000 tested, 6.9% active; Potency, µM (doses to about 57.5 µM), inactives show top-dose activity change, negative = inhibition, actives largely listed as inhibitors; purified FLuc, Km substrates, luminescence inhibition; Luciferin 4-monooxygenase (Photinus pyralis), P08659;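 further: plate controls were vehicle for no effect and reference inhibitor for full effect; nearly all actives have a fitted effect of over 55% in size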
Target sequence (P08659 whole entry, looked up): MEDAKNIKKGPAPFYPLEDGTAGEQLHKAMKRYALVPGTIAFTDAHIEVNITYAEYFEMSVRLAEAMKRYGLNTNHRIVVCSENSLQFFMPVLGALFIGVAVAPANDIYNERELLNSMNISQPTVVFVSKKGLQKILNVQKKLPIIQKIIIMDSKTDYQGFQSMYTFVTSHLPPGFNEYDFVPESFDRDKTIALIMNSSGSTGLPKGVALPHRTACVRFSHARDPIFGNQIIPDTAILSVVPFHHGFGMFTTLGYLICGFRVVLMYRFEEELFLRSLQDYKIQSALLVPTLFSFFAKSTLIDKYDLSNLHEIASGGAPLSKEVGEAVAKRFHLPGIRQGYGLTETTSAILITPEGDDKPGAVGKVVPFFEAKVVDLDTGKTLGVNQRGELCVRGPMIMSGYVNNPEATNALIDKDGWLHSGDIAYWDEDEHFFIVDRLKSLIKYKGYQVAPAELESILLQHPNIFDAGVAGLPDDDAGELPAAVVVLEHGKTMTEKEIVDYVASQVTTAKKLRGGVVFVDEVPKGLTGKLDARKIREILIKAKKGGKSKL
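Biochemical qHTS of compounds, final roughly 60 µM downward over six points, against 10 nM purified firefly luciferase using Km concentrations of substrates (10 uM D-luciferin, 10 uM ATP) in Tris acetate pH 7.5 buffer; luminescence output.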
NPC1 promoter act = qHTS Assay for NPC1 Promoter Activators | Huh7 NPC1 promoter luciferase reporter, 24 h | Potency, µM (titrated, usually from 9.22 µM), inactives show at the highest dose activation, actives largely listed as activators | 320,000 tested, 2.4% active; further: % of control where 0% means no effect; nearly all actives have a fitted effect of over 60% in size
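NPC1 promoter–luciferase Huh7 cells; 24 h compound; luminescence.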
SMN2 splice up = qHTS Assay for Enhancers of SMN2 Splice Variant Expression; HEK293 SMN2-luciferase splicing reporter, luminescence, 30-36 h; Potency, µM (series often up to 46.1 µM), without a hit: at the top dose activity change, positive = activation, hits mostly activators; 210,000 tested, 2.8% active; AID 1458, 2008; further: % of control where 0% means no effect; nearly all actives have a fitted effect of over 55% in size
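HEK293 cells carry an SMN2 […]–luciferase reporter in which exon 7 inclusion puts luciferase in frame. Cells were plated 10-12 h before compound addition, then incubated 30-36 h at 37C. ONE-Glo luminescence was read; sodium butyrate at 4.5 mM final served as control.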
Rab9 promoter act = qHTS Assay for Rab9 Promoter Activators. Huh7 Rab9 promoter-luciferase reporter, luminescence, 24 h. Potency, µM (doses to about 9.22 µM), for inactives: at the top dose activation, negative = inhibition, actives largely listed as activators. 320,000 tested, 2.8% active. AID 485297, 2010; further: % of control where 0% means no effect; nearly all actives have a fitted effect of over 60% in size
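Luminescence read-out: Huh7 cells stably expressing Rab9-luciferase, treated 24 h with compound at 37 °C, then lysed with luciferase reagent for 10 min at ambient before reading.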
The depositor's hits bear a star; [ ] = dose if it differs, or a comment. Sampled rows, rich in hits. Any-hit rate of the full collection: about 7.3%. The call rests on the fitted dose curve; in most records, active means well fitted curve in the direction sought with a large enough effect; inconclusive means small, poorly fitted or top-dose-only effect, or another doubt; inactive means no such curve, though single readings can be large; an effect the other way counts as inactive or inconclusive. Potency means the concentration at half of the fitted maximal effect.

Screening CCN(CC)c1ccc(/C=N/N2CCOCC2)cc1 returned KinaseGlo FLuc 6.4%, FLuc counter 8.49µM*, NPC1 promoter act 3.55µM*, SMN2 splice up 22.4µM* and Rab9 promoter act 3.16µM*.
Screening Cn1cccc1/C=C1\SC(=Nc2ccccc2)NC1=O returned FLuc counter 9.53µM*, NPC1 promoter act -18.3% and Rab9 promoter act 21.8%.
Screening CC(Sc1nc2ccccc2o1)C(=O)O (stereo not drawn) returned KinaseGlo FLuc -25.4%, FLuc counter 15.1µM*, NPC1 promoter act -3.3%, SMN2 splice up -19.1% and Rab9 promoter act 3.8%.
Screening Cc1ccc2nc(-c3cccnc3SCC(=O)N3c4ccccc4CC3C)[nH]c2c1 (stereo not drawn) returned KinaseGlo FLuc inconclusive, FLuc counter 5.36µM*, NPC1 promoter act inconclusive, SMN2 splice up 14.1µM* and Rab9 promoter act inconclusive.
For Cc1cc(NC(=O)CCC(=O)NNC(=O)c2ccc(C(C)(C)C)cc2)no1 the results were KinaseGlo FLuc -9.9%, FLuc counter 2.39µM*, NPC1 promoter act 3.9%, SMN2 splice up 5.0% and Rab9 promoter act 10.9%.
For O=C(Cn1c(=O)n(-c2ccc(Cl)cc2)c(=O)c2oc3ccccc3c21)Nc1ccccc1 the results were FLuc counter 5.6%.
`O=C(/C=C/c1ccc([N+](=O)[O-])cc1)Nc1ncc([N+](=O)[O-])s1` gave KinaseGlo FLuc -11.3%, FLuc counter 0.12µM*, NPC1 promoter act 0.0501µM*, SMN2 splice up 0.501µM* and Rab9 promoter act 0.794µM*.
`O=C1c2ccccc2C(=O)c2c1ccc(C(=O)O)c2-c1ccc2ccccc2c1` gave KinaseGlo FLuc -4.6%[7.66 µM] and SMN2 splice up -2.9%[9.22 µM].
Screening Cc1nc2cc(C(=O)O)ccc2s1 returned KinaseGlo FLuc 1.5%, FLuc counter 16.9µM*, NPC1 promoter act 1.41µM*, SMN2 splice up 11.2µM* and Rab9 promoter act 2.82µM*.
Screening Cc1[nH]n(-c2ccccc2)c(=O)c1N=Nc1nccs1 returned KinaseGlo FLuc -7.2%, FLuc counter 19µM*, NPC1 promoter act 18.9%, SMN2 splice up -31.7% and Rab9 promoter act 10.1%.
`Cc1cc(O)c2c(c1O)C(=O)C(O)=C(O)C2=O` gave KinaseGlo FLuc 0.8% and SMN2 splice up -8.7%.
COc1ccc(-n2nc(C(=O)N3CCN(c4cccc(C)c4C)CC3)c3c4ccccc4n(C)c3c2=O)cc1 was read as FLuc counter 0.8% and SMN2 splice up -6.1%.
Cn1cc(Cl)c(C(=O)Nc2nc3ccc(Cl)cc3s2)n1 was read as KinaseGlo FLuc -18.1%, FLuc counter 3.38µM*, NPC1 promoter act 2.82µM*, SMN2 splice up 22.4µM* and Rab9 promoter act 1.41µM*.
For Cn1c(-c2ccccc2)c(/C=N/NC(=O)c2ccc(O)cc2)c2ccccc21 the results were FLuc counter 0.953µM*, NPC1 promoter act inconclusive and Rab9 promoter act inconclusive.
Screening O=C(Nc1ccc2[nH]c(=O)[nH]c2c1)Nc1ccc(F)cc1F returned FLuc counter -3.6%, NPC1 promoter act -1.3% and Rab9 promoter act 0.6%.
O=C(CCc1nc2cccnc2n1-c1ccccc1)Nc1ccc(Cl)c(Cl)c1 was read as FLuc counter -4.7% and SMN2 splice up -5.2%.
For COc1ccc(CCNC(=O)C2CCCN(c3nc4c(C)cc(C)cc4s3)C2)cc1OC (stereo not drawn) the results were FLuc counter inconclusive and SMN2 splice up 2.82µM*.
`COc1ccc(C(=O)Nc2ccc(NC(=O)C3CC3)cn2)cc1` gave FLuc counter inconclusive, NPC1 promoter act -0.6% and Rab9 promoter act 5.6%.
Cc1ccc(NC(=O)C(=O)NCC2CCCO2)cc1C (stereo not drawn) was read as KinaseGlo FLuc -1.0%, FLuc counter inconclusive, NPC1 promoter act 2.82µM*, SMN2 splice up 11.2µM* and Rab9 promoter act 1.26µM*.
COc1ccc(NC(=O)Cn2ccn(-c3ccc(C)c(C)c3)c(=O)c2=O)cc1Cl was read as FLuc counter -19.3%.
For C=CCNC(=O)c1cc(-c2ccc(Br)cc2)on1 the results were KinaseGlo FLuc -2.1%, FLuc counter inconclusive, NPC1 promoter act 1.26µM*, SMN2 splice up 11.2µM* and Rab9 promoter act 0.794µM*.
`CCOc1ccc(/C=C2\CCc3ccccc3C2=O)cc1` gave FLuc counter 0.301µM*, NPC1 promoter act 2.82µM* and Rab9 promoter act 1.12µM*.
`Cc1ccc(-c2nc3ccc(Cl)cc3n2OC(C)C(=O)O)cc1` (stereo not drawn) gave KinaseGlo FLuc -1.1%, FLuc counter 10.7µM*, NPC1 promoter act -0.1%, SMN2 splice up inconclusive and Rab9 promoter act 0.1%.
`O=C(Nc1cccc(F)c1)c1ccccc1` gave KinaseGlo FLuc -6.1%, FLuc counter inconclusive, NPC1 promoter act inconclusive, SMN2 splice up 2.3% and Rab9 promoter act inconclusive.
Screening N/C(=N\OC(=O)C12CC3CC(CC(C3)C1)C2)c1ccccc1 returned KinaseGlo FLuc -4.5%, FLuc counter 4.78µM*, NPC1 promoter act 16.0%, SMN2 splice up 0.6% and Rab9 promoter act 0.8%.
Screening Cc1oc2c(c(C)cc3oc(=O)c(CC(=O)NCCc4ccc(Cl)cc4)c(C)c32)c1C returned FLuc counter -6.8% and SMN2 splice up -2.8%.
CN(C)c1ccc(C(=O)OCc2ccccc2)cc1 was read as KinaseGlo FLuc -2.7%, FLuc counter 12µM*, NPC1 promoter act 12.3%, SMN2 splice up -0.6% and Rab9 promoter act 8.4%.
For Cc1ccc2c(c1)COc1c3ccc(C(=O)NC(C)C)cc3nn1-2 the results were FLuc counter 3.01µM*, NPC1 promoter act 1.58µM* and Rab9 promoter act inconclusive.
`O=C(Nc1ccc(F)cc1F)c1cc(-c2ccccc2O)no1` gave FLuc counter -16.0%.
For COc1nc(-c2ccc(C)cc2)ccc1-c1noc(-c2ccc(C(C)(C)C)cc2)n1 the results were FLuc counter 0.1% and SMN2 splice up 11.6%.
Screening Cc1[nH]n(-c2ccc(S(=O)(=O)O)cc2)c(=O)c1N=Nc1ccccc1 returned KinaseGlo FLuc -4.6%[7.66 µM] and SMN2 splice up -3.1%[9.22 µM].
For CCOc1ccccc1C(=O)N[C@H](C(=O)OCc1cc(=O)oc2cc(C)ccc12)C(C)C the results were KinaseGlo FLuc 4.2%, FLuc counter inconclusive, NPC1 promoter act 0.9%, SMN2 splice up 1.2% and Rab9 promoter act -5.0%.
`COC(=O)Cc1c(C)c2ccc(OC(=O)c3ccccc3)cc2oc1=O` gave KinaseGlo FLuc -8.9%, FLuc counter 15.1µM*, NPC1 promoter act -3.0%, SMN2 splice up 15.3% and Rab9 promoter act -0.1%.
